Test results as given in the supplement of paper PMC12282887.
± gives the standard deviation of the averaged measurements.

System: E. coli BW25113 marRABp lux reporter
Assay: promoter activity interaction Z-score (Lux/OD deviation from empty-vector control); higher = stronger promoter induction by the compound
Protocol: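 E. coli BW25113 (wild type or ΔmarA/ΔsoxS/Δrob) carrying pTU175 luxCDABE promoter reporters was grown in LB in 384-well plates at 37°C with each of 94 compounds at 4 two-fold concentrations, in biological duplicates. Luminescence and OD600 were read every 30 min for 12 h and integrated as AUC over 8 h (0-8 h WT, 1-9 h mutants). Lux AUC was divided by OD AUC; the interaction score is the residual of a Huber robust fit of each promoter against the empty-vector control, then Z-transformed per promoter.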

In the case of Cc1c(N)nc([C@H](CC(N)=O)NC[C@H](N)C(N)=O)nc1C(=O)N[C@H](C(=O)N[C@H](C)[C@@H](O)[C@H](C)C(=O)N[C@H](C(=O)NCCc1nc(-c2nc(C(=O)NCCC[S+](C)C)cs2)cs1)[C@@H](C)O)[C@@H](OC1OC(CO)C(O)C(O)C1OC1OC(CO)C(O)C(OC(N)=O)C1O)c1cnc[nH]1 (some centres undefined) [Bleomycin], the “promoter activity interaction Z-score” value (0.038 µg/ml, genetic background: wild type) is reported as -0.417 ± 0.23, the “promoter activity interaction Z-score” value (0.038 µg/ml, genetic background: ΔmarA) is reported as -0.0394 ± 0.031 and the “promoter activity interaction Z-score” value (0.038 µg/ml, genetic background: Δrob) is reported as -0.132 ± 0.16. For the same molecule, the “promoter activity interaction Z-score” value (0.038 µg/ml, genetic background: ΔsoxS) was 0.0622 ± 0.095, the “promoter activity interaction Z-score” value (0.076 µg/ml, genetic background: wild type) was 0.0986 ± 0.2 and the “promoter activity interaction Z-score” value (0.076 µg/ml, genetic background: ΔmarA) was 0.278 ± 0.39. For the same molecule, the “promoter activity interaction Z-score” value (0.076 µg/ml, genetic background: Δrob) was 0.331 ± 0.28, the “promoter activity interaction Z-score” value (0.076 µg/ml, genetic background: ΔsoxS) was 0.321 ± 0.053 and the “promoter activity interaction Z-score” value (0.15 µg/ml, genetic background: wild type) was 0.24 ± 0.21. For the same molecule, the “promoter activity interaction Z-score” value (0.15 µg/ml, genetic background: ΔmarA) was 0.245 ± 0.13, the “promoter activity interaction Z-score” value (0.15 µg/ml, genetic background: Δrob) was 0.652 ± 0.46 and the “promoter activity interaction Z-score” value (0.15 µg/ml, genetic background: ΔsoxS) was 0.457 ± 0.048. The “promoter activity interaction Z-score” value (0.3 µg/ml, genetic background: wild type) was 2.68 ± 0.29.
For CC(=O)N[C@H]1[C@@H](O[C@@H]2O[C@H](CC(O)[C@H]3O[C@@H](n4ccc(=O)[nH]c4=O)[C@H](O)[C@@H]3O)[C@H](O)[C@H](O)[C@H]2NC(=O)/C=C/CC(C)C)O[C@H](CO)[C@@H](N)[C@@H]1O (some centres undefined) [Tunicamycin], the “promoter activity interaction Z-score” value (2.6 µg/ml, genetic background: wild type) was -0.437 ± 0.048, the “promoter activity interaction Z-score” value (2.6 µg/ml, genetic background: ΔmarA) was -0.39 ± 0.54 and the “promoter activity interaction Z-score” value (2.6 µg/ml, genetic background: Δrob) was -0.2 ± 0.15. The “promoter activity interaction Z-score” value (2.6 µg/ml, genetic background: ΔsoxS) was -0.379 ± 0.38, the “promoter activity interaction Z-score” value (5.3 µg/ml, genetic background: wild type) was -0.455 ± 0.15 and the “promoter activity interaction Z-score” value (5.3 µg/ml, genetic background: ΔmarA) was -0.634 ± 0.41. For the same molecule, the “promoter activity interaction Z-score” value (5.3 µg/ml, genetic background: Δrob) was -0.284 ± 0.008, the “promoter activity interaction Z-score” value (5.3 µg/ml, genetic background: ΔsoxS) was -0.282 ± 0.18 and the “promoter activity interaction Z-score” value (10.6 µg/ml, genetic background: wild type) was -0.326 ± 0.14. The “promoter activity interaction Z-score” value (10.6 µg/ml, genetic background: ΔmarA) was -0.464 ± 0.54, the “promoter activity interaction Z-score” value (10.6 µg/ml, genetic background: Δrob) was -0.127 ± 0.2 and the “promoter activity interaction Z-score” value (10.6 µg/ml, genetic background: ΔsoxS) was -0.485 ± 0.34. The “promoter activity interaction Z-score” value (21.1 µg/ml, genetic background: wild type) was -0.471 ± 0.16, the “promoter activity interaction Z-score” value (21.1 µg/ml, genetic background: ΔmarA) was -0.634 ± 0.25 and the “promoter activity interaction Z-score” value (21.1 µg/ml, genetic background: Δrob) was -0.663 ± 0.56. For the same molecule, the “promoter activity interaction Z-score” value (21.1 µg/ml, genetic background: ΔsoxS) was -0.645 ± 0.46.
